This is part of a sample that, as a whole, favours compounds with a hit. Of some 79,000 tested, about 15% had one in any assay. Cut-off read from the data, not from the text of the source: active = growth inhibition above about 70%; inactive = the rest. Where a SMILES comes first, the peptide text is derived from it. [ ]: non-standard residue; d: D form. The star is where a group is joined. Ac5c = NC1(C(=O)O)CCCC1; Cbz = O=C(OCc1ccccc1)*; Boc = CC(C)(C)OC(=O)*; tBu = CC(C)(C)*
Experiments:
[1] = NCI Yeast Anticancer Drug Screen. Data for the rad50 strain (AID 155);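 note: 0% = growth of vehicle-only cultures of the same strain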; settings: S. cerevisiae rad50 strain growth inhibition; at 50.0 µM; active compounds read high
Method in brief: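 Readout: growth inhibition relative to vehicle-treated cultures. Compound exposure was carried out in a genetically defined yeast strain deficient in DNA damage repair.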

[2] = NCI Yeast Anticancer Drug Screen. Data for the mec2-1 strain (AID 157); settings: S. cerevisiae mec2-1 strain, at 50.0 µM, active compounds read high
Method in brief: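 Vehicle-treated cultures served as reference for growth inhibition of compound-exposed mec2-1 yeast.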

[3] = NCI Yeast Anticancer Drug Screen. Data for the sgs1 mgt1 strain (AID 161);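 note: 0% = growth of cultures given vehicle only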; settings: S. cerevisiae sgs1 mgt1 strain, at 50.0 µM, active compounds read high
Method in brief: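 Read-out: growth inhibition vs vehicle controls. Cells: mutant yeast strain deficient in DNA damage repair.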

[4] = NCI Yeast Anticancer Drug Screen. Data for the cln2 rad14 strain (AID 165);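 note: 0% = growth equal to vehicle treated cultures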; settings: S. cerevisiae cln2 rad14 strain, at 50.0 µM, active compounds read high
Method in brief: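 Each compound was tested on cln2 rad14 yeast. Inhibition of growth was calculated against vehicle-exposed controls.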

[5] = NCI Yeast Anticancer Drug Screen. Data for the bub3 strain (AID 167); settings: S. cerevisiae bub3 mutant strain, at 50.0 µM, active compounds read high
Method in brief: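 Readout: yeast growth inhibition, expressed relative to vehicle-only wells. The test organism is a mutant strain from a panel with lesions in DNA repair or checkpoint genes.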

[6] = NCI Yeast Anticancer Drug Screen. Data for the mlh1 rad18 strain (AID 175); settings: S. cerevisiae mlh1 rad18 strain growth inhibition; at 50.0 µM; active compounds read high
Method in brief: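 Vehicle-treated cultures served as the reference for growth inhibition in a yeast strain carrying DNA damage repair alterations exposed to each compound.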

Measured: growth inhibition

CC(O)CC1CC(=O)CCC1=O (stereo unspecified)
inactive: [1] 0.35% | [2] -18.1% | [3] -10.7% | [4] -29.2% | [5] -5.85% | [6] 8.3%

CCOC(=O)COc1ccc(Cl)cc1CCl
inactive: [1] 3.2% | [2] 6.4% | [3] -10.4% | [4] -10.9% | [5] 21.9% | [6] 1.65%

CCOC(=O)CCC(NC(=O)c1ccc(Nc2nc3ccccc3nc2C(=O)OCC)cc1)C(=O)OCC (stereo unspecified)
inactive: [1] 11.8% | [2] 2.55% | [3] 9.1% | [4] 15.4% | [5] 25.8% | [6] 19.1%

CCC1=CCN2CCC34c5cc(C6(C(=O)OC)CC7CC(CC)CN(CCc8c6[nH]c6ccccc86)C7)c(OC)cc5N(C)C3C(O)(C(=O)OC)C(OC(C)=O)C1C24 (stereo unspecified)
inactive: [1] 0.2% | [2] 9.25% | [3] -3.95% | [4] 3.95% | [5] -1.55% | [6] 10.6%

Cc1cc(C(c2ccc(Nc3ccccc3)cc2)c2ccc(Nc3ccccc3)cc2)ccc1Nc1ccccc1
inactive: [1] 2.35% | [2] -4.65% | [3] 7.5% | [4] -7.05% | [5] 5.5% | [6] -19.1%

CC(C)CCC(=O)O
inactive: [1] -8.45% | [2] -9.1% | [3] -4.4% | [4] -9.6% | [5] 3.8% | [6] -10.4%

COC(=O)C1(NC(=O)C(Cc2ccccc2)NC(=O)C(NC(=O)C(CCCCNC(=O)OC(C)(C)C)NC(=O)C(Cc2c[nH]c3ccccc23)NC(=O)C(Cc2ccccc2)NC(=O)OCc2ccccc2)C(C)OC(C)(C)C)CCCC1 (stereo unspecified) (Cbz-FWK(Boc)T(tBu)F[Ac5c]-OMe; configuration not given here)
inactive: [1] -11.9% | [2] -1.85% | [3] -26.6% | [4] 6.9% | [5] -11.4% | [6] -12.7%

CCCC1OCC(O)C(C(O)C(=O)CN(Cc2ccccc2)Cc2ccccc2)O1 (stereo unspecified)
inactive: [1] 0.1% | [2] 1.35% | [3] 1.55% | [4] -9.5% | [5] -3.8% | [6] 3.75%

COc1cc(OC)c(C2c3cc4c(cc3OC(C)(N3CCCC3)C2C)OCO4)c(OC)c1 (stereo unspecified)
inactive: [1] 4.5% | [2] 14.6% | [3] 5.25% | [4] -8.65% | [5] 9.45% | [6] 20.3%

Cc1cc(N(CCC#N)CCC#N)ccc1/C=C(\N=[N+]=[N-])C(=O)NC(=O)COc1ccccc1
inactive: [1] 16.1% | [2] -19.8% | [3] 4.7% | [4] 11.9% | [5] -6.65% | [6] -9.05%

O=C(Nc1ccc(S(=O)(=O)N2CCCCC2)cc1)OC(c1ccccc1)c1ccccc1
inactive: [1] 38.3% | [2] -6.6% | [3] 27.4% | [4] 15.9% | [5] -11.7% | [6] 6.05%

NC(=O)c1nnn(-c2ccccc2)n1
inactive: [1] -9.75% | [2] -8.9% | [3] -10% | [4] -12.3% | [5] -5.75% | [6] -12.7%

C=C(CN(C)C)C(=O)c1ccccc1OC
inactive: [1] 35.7% | [2] 30.1% | [3] 44.8% | [4] -25.9% | [5] 35.3% | [6] 18.8%

O=C1OC2C(I)C3C(C4CCCCC4)C1C23 (stereo unspecified)
inactive: [1] 8.3% | [2] -3.85% | [3] 31.8% | [4] 17% | [5] 65.8% | [6] 7.7%

Cn1cc(-c2ccc3c4ccccc4n(C)c3c2)c2ccccc21
inactive: [1] -17.9% | [2] -4.3% | [3] -7.5% | [4] -2.8% | [5] -10.2% | [6] 2.15%

CCCCCC(C)(C)O
inactive: [1] 7.6% | [2] -6.55% | [3] -3.9% | [4] -40.9% | [5] 4.75% | [6] -4.75%

O=C(O)C1CCC(C(=O)O)S1 (stereo unspecified)
inactive: [1] 1.85% | [2] -10.4% | [3] -0.85% | [4] -13.1% | [5] 9.9% | [6] 16.1%

CC(=O)OCCn1c(C)nc2cc(Cl)c(Cl)cc21
inactive: [1] 33.1% | [2] 5.45% | [3] 16.3% | [4] 31.9% | [5] 23.7% | [6] 36.2%

O=C(O)CCC12CCC(=O)C=C1NC(=O)CC2 (stereo unspecified)
inactive: [1] 1.55% | [2] -4.4% | [3] -7.2% | [4] -1.65% | [5] 0.15% | [6] -1.25%

CC(O)COc1ccc(OCc2ccccc2)cc1 (stereo unspecified)
inactive: [1] 26.6% | [2] 34.6% | [3] 49.9% | [4] 10.2% | [5] 46.5% | [6] 33.9%

CCOC(=O)C(NC(=O)Nc1ccccc1F)(OC)C(F)(F)F (stereo unspecified)
inactive: [1] -23.1% | [2] -38.3% | [3] -75.4% | [4] -4.3% | [5] -28% | [6] -59.6%

CCOC(O)C(F)(F)C(F)(F)C(F)(F)F (stereo unspecified)
inactive: [1] 9.05% | [2] -32.2% | [3] 3.5% | [4] 20.9% | [5] -7.95% | [6] 20.1%

Cc1ccc(C(C(=O)O)C(Cl)(Cl)Cl)cc1 (stereo unspecified)
inactive: [1] 6.7% | [2] -11% | [3] -0.75% | [4] 0.7% | [5] -6.45% | [6] 4.65%

CN(C)C(=O)c1ccc([N+](=O)[O-])cc1
inactive: [1] 21.1% | [2] 6.4% | [3] 11.8% | [4] 12.1% | [5] -4.75% | [6] -23.4%

[O-]c1c[n+](CC[n+]2cc([O-])on2)no1
inactive: [1] 13.7% | [2] -8.45% | [3] -13.2% | [4] 40.5% | [5] -19.6% | [6] -14.7%

COC(=O)[CH2][Ge]([c]1ccccc1)[c]1ccccc1.COC(=O)[CH2][Ge]([c]1ccccc1)[c]1ccccc1
inactive: [1] 15.8% | [2] 9.15% | [3] 37.3% | [4] -5% | [5] -12.2% | [6] -8.3%

CS(=O)(=O)C1CCCCC1SC#N (stereo unspecified)
inactive: [1] -5.1% | [2] -16.7% | [3] -14.5% | [4] -19% | [5] 4.1% | [6] 3.45%

COc1ccc2c(c1)C(=O)N1CCOC1C2C(=O)O (stereo unspecified)
inactive: [1] 0.1% | [2] -31.8% | [3] -9.5% | [4] 11.3% | [5] -0.8% | [6] -30.3%

CC(=O)Nc1ccc(NC(=O)Nc2cc(Cl)ccc2C)cc1
inactive: [1] 14.3% | [2] 5.05% | [3] 0.7% | [4] 13.1% | [5] 17.8% | [6] 5.1%

CSc1ccc(NC(=O)Nc2cccc(C)c2C)cc1
inactive: [1] 1.75% | [2] 27.1% | [3] 27.8% | [4] -7.2% | [5] 27.6% | [6] 15.3%

CC1(C)OC(=O)N=C1c1ccc(Br)cc1
inactive: [1] 1.4% | [2] -25.6% | [3] -21.1% | [4] 21.8% | [5] -22% | [6] 15.3%

NCCCCCCN
inactive: [1] -50.6% | [2] -6.05% | [3] -36.6% | [4] -46.8% | [5] -45.5% | [6] -65%

COc1ccc(CCCCC(=O)O)cc1
inactive: [1] -12.1% | [2] -3.4% | [3] -0.65% | [4] -2.7% | [5] -7.55% | [6] -9.1%

ClC(Cl)=C(Cl)C1(Cl)CC1COCc1ccccc1 (stereo unspecified)
inactive: [1] 45.5% | [2] -10.1% | [3] -4.05% | [4] 17.9% | [5] -7.85% | [6] -3%

O=[N+]([O-])c1ncc(N(CCO)CCO)s1
inactive: [1] 19.2% | [2] -22.6% | [3] 17.6% | [4] 3.65% | [5] -18.2% | [6] -22.3%

CSc1cc2c(cc1[N+](=O)[O-])C(=O)c1cc(F)ccc1-2
inactive: [1] 8.7% | [2] 18.1% | [3] 4.45% | [4] -5.5% | [5] 3.15% | [6] 5%

CCOC(=O)c1ccc(CSc2ccc(N)cc2)c([N+](=O)[O-])c1
inactive: [1] -0.6% | [2] 7.15% | [3] 17.4% | [4] 11.4% | [5] 2.3% | [6] 20.2%

OCC1OC(n2cc[nH]c2=S)C(O)C1O (stereo unspecified)
inactive: [1] 8.5% | [2] 7.6% | [3] -2.6% | [4] 4.45% | [5] 10.2% | [6] -12.7%

CC(=O)Nc1ccccc1C(C)=O
inactive: [1] 5.45% | [2] -7.25% | [3] -10.2% | [4] 10% | [5] -8.05% | [6] 4.85%

CC(C)C1CC(N(C)C)=CC(=O)N1 (stereo unspecified)
inactive: [1] -41.5% | [2] 5.95% | [3] 2.75% | [4] -14.4% | [5] 10.8% | [6] 10.9%

CC1(C)C2CCC(CCOC(=O)COc3ccc(Cl)cc3Cl)C1C2 (stereo unspecified)
inactive: [1] -13% | [2] -5.45% | [3] 1% | [4] -34.8% | [5] 5% | [6] 29%

From PubChem BioAssay (NCI)
